Z-score and composite z-score data for 13 compounds are collected here from PubChem BioAssay.

The nature of assay [1]: resazurin metabolic signal in HepG2 cells – cell-based, resazurin fluorescence, 24 h, PK04 Diversity Set, profiling panel (AID 1172). Also: test concentration not given here. The settings on record: HepG2 viability, higher = more signal. A general note: The colour change of resazurin is a common sign of viable cells or microbes.
The nature of assay [2]: budding yeast growth changes without added modifier – OD600, strain BY4716, 24 h, basal condition, primary screen (AID 1173). The settings on record: S. cerevisiae BY4716 growth, OD600, 24 h; higher = more signal, called active from +8 up or from −8 down.
Assay [3] in a line: viability profiling in MM1S myeloma cells – cell-based, resazurin fluorescence, basal, 24 h, PK04 Diversity Set, profiling panel (AID 1174). Also: test concentration not given here. The settings on record: higher = more signal, called active from +8 up or from −8 down.
Assay [4] addresses Dihydroorotate dehydrogenase (quinone), mitochondrial (Plasmodium falciparum (isolate 3D7)) (UniProt Q08210). As to the kind of experiment: inhibition of P. falciparum DHODH – biochemical, C-terminal His tag, absorbance 600 nm, primary screen (AID 1175).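 Also: recombinant parasite enzyme with a five histidine tag at its C terminus; test concentration not given here.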 To be noted: PfDHODH enzyme, DCIP absorbance 600 nm; higher = more signal, called active from +8 up or from −8 down.
A short description of assay [5]: inhibition of PAO1 biofilm formation – strain PAO1, LB-PBS medium, absorbance 600 nm, primary screen (AID 1176). Also: test concentration not given here. To be noted: P. aeruginosa PAO1 growth/biofilm, A600, 12 h; higher = more signal.
Assay [6] in a line: growth modulation of vineyard yeast isolate – strain RM11-1a, OD600, basal, 24 h, primary screen (AID 1177).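 Also: cultures grown under basal conditions with no added stressor; test concentration not given here.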 To be noted: S. cerevisiae RM11-1a growth, OD600, 24 h; higher = more signal, called active from +8 up or from −8 down.
Assay [7] in a line: growth of efflux-deficient E. coli DRC39 – strain DRC39, OD650, 24 h, E. coli filamentation inducers, primary screen (AID 1178).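 Also: growth measured as culture turbidity by optical density at 650 nm; test concentration not given here.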 To be noted: E. coli DRC39 acrAB, higher = more signal, called active from +8 up or from −8 down.
A short description of assay [8]: growth of efflux-deficient E. coli DRC39 – strain DRC39, OD650, 48 h, E. coli filamentation inducers, primary screen (AID 1179).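 Also: screen aims at cell division blockers that make cells filament.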 The settings on record: E. coli DRC39 delta-acrAB growth, higher = more signal, called active from +8 up or from −8 down.
Assay [9] is described as follows: viability profiling in RPMI8226 myeloma cells – cell-based, resazurin fluorescence, basal, 24 h, PK04 Diversity Set, profiling panel (AID 1180).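 Also: RPMI8826 multiple myeloma cell line at 5000 cells per well; test concentration not given here.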 To be noted: higher = more signal.
The target in assay [10] is E3 ubiquitin-protein ligase XIAP (Homo sapiens) (UniProt P98170). Put plainly: small molecules binding XIAP protein – biophysical, small-molecule microarray, fluorescence 635 nm, primary screen (AID 1181).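 Also: score merges 667 nm emission and signal to noise over triplicate slides.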 The settings on record: higher = more signal.

Activity calls are given as the source filed them. Unless noted, no rule for the calls is given here.

Sequence of E3 ubiquitin-protein ligase XIAP (Homo sapiens) (P98170 whole entry, looked up): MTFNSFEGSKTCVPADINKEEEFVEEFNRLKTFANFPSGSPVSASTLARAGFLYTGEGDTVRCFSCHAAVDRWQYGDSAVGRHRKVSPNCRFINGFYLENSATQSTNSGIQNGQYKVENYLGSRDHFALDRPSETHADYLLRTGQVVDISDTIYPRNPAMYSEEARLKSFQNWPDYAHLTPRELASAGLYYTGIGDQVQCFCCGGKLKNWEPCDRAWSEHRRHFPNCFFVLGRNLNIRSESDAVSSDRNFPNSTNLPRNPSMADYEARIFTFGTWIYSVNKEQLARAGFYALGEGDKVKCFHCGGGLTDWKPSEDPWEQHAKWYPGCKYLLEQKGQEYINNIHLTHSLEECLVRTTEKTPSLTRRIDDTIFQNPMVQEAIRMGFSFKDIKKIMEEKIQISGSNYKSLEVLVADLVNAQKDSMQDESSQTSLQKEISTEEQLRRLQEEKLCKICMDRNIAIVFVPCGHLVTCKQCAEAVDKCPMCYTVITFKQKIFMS
Sequence of Dihydroorotate dehydrogenase (quinone), mitochondrial (Plasmodium falciparum (isolate 3D7)) (Q08210 whole entry, looked up): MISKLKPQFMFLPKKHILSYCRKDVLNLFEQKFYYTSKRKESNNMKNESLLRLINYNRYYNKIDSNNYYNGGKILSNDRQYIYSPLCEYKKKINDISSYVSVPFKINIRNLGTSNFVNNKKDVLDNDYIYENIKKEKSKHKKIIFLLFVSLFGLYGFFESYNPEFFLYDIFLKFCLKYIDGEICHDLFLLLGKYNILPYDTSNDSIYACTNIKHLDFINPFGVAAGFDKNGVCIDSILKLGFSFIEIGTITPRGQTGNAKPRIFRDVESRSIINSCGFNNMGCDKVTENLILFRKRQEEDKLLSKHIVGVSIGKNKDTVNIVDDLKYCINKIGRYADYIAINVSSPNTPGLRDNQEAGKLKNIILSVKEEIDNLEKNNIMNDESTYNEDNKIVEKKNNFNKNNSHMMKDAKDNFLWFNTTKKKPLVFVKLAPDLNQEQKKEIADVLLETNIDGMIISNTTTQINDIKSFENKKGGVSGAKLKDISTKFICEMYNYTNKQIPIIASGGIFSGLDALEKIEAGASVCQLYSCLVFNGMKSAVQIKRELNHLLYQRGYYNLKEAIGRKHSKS

For the compound `O=C1O[C@H](c2ccccc2)[C@H](c2ccccc2)N2[C@H]1[C@@H](C(=O)NC[C@H](O)c1ccccc1)[C@]1(C(=O)Nc3ccc(C#CCCO)cc31)[C@H]2c1ccc(OCCO)cc1`, the z-score in [1] was -0.468; in assay [2] it was 1.62 (inactive); in [3] it was -0.0793 (inactive); in assay [5] it was 2.31 (inactive); in [6], 3.46 (inactive); in assay [7] it was 0.541 (inactive). Besides, the results for the z-score in assay [8] and in assay [9] were 0.721 (inactive) and -0.821, respectively. Further, the results for the composite z-score in [4] and in assay [10] were -1.33 (inactive) and 0.283, respectively.
`COC(=O)c1c2oc(c1C(=O)OC)C(=O)N(Cc1ccccc1)Cc1cn(nn1)C[C@H](Cc1ccccc1)NC(=O)N[C@H](CO)CC2`: the z-score in assay [1] is 1.18; in assay [2], -1.78 (inactive); in assay [3], 0.312 (inactive); in [5] it was 0.231 (inactive); in [6], -1.38 (inactive); in [7] it was 1.33 (inactive). Further, the z-score was 1.89 (inactive) in assay [8] and 1.16 in assay [9]. The composite z-score in assay [4] was -0.519 (inactive); in [10], 0.725.
Regarding `C=CCOC(=O)[C@H]1[C@@H]2C(=O)O[C@@H](c3ccccc3)[C@@H](c3ccccc3)N2[C@@H](c2ccc(OCCOC(=O)[C@H]3C[C@H]4C(=O)N[C@@H](CCCCNC(C)=O)C(=O)N4[C@H]3c3ccc(O)cc3)cc2)[C@]12C(=O)Nc1ccccc12`, the z-score in assay [1] is 2.07; in [2], -1.68 (inactive); in assay [3], 1.74 (inactive); in [5], 2.52 (inactive); in [6], -2.05 (inactive); in [7] it was 2.63 (inactive). Further, the figures for the z-score in [8] and in assay [9] were 2.11 (inactive) and 1.11, respectively. The composite z-score in [4] is -0.875 (inactive); in assay [10], 0.0013.
As for `COc1cc2c(cc1O)C(C)N(Cc1ccc([N+](=O)[O-])o1)CC2` (stereo not given), the z-score in assay [1] is -0.11; in assay [2], -0.942 (inactive); in [3] it was -0.653 (inactive); in [5] it was -0.103 (inactive); in [6], -0.74 (inactive); in assay [7] it was -1.04 (inactive). The z-score in [8] was -0.679 (inactive); in assay [9], -0.396. Further, the composite z-score in [4] was -0.749 (inactive); in assay [10], -0.127.
`CC1=C[C@@]2(CO)C(=O)[C@]3(CO3)[C@@H]1[C@H]1[C@]2(C)C=C(CO)C(=O)[C@]12CO2`: the z-score in [1] was 0.693; in [2], -2.6 (inactive); in [3], -0.54 (inactive); in assay [5] it was -0.614 (inactive); in [6], -0.813 (inactive); in assay [7], 0.477 (inactive). The z-score in assay [8] is 0.655 (inactive); in [9], 0.483. Moreover, the composite z-score was -2.12 (inactive) in assay [4] and -0.227 in assay [10].
`C=CCC(OC(C)=O)[C@@H]1[C@@H](N(Cc2cccc3ccccc23)C(=O)Cc2ccc(OC)cc2)c2cc(OCCCO)ccc2N1C(=O)c1ccc2ccccc2n1` (stereo not given in full): the z-score in assay [1] is 0.602; in assay [2] it was 0.0243 (inactive); in [3], -0.415 (inactive); in assay [5], -0.145 (inactive); in [6], -0.212 (inactive); in assay [7], 0.884 (inactive). Moreover, the figures for the z-score in assay [8] and in [9] were 0.284 (inactive) and 0.0309, respectively. For the same compound, the composite z-score was -0.175 (inactive) in assay [4] and 0.343 in assay [10].
With `COc1ccc(CCNC(=O)[C@@]2(Sc3ccc(C)cc3)CC(=O)N(C3Cc4ccccc4C3)[C@@H]2c2ccc(CO)cc2)cc1`, the z-score in [1] was 0.115; in assay [2] it was 0.293 (inactive); in assay [3] it was -1.13 (inactive); in assay [5], 0.31 (inactive); in [6], -0.255 (inactive); in [7], 0.514 (inactive). Further, the z-score in [8] is 0.005 (inactive); in assay [9], 0.136. Besides, the values for the composite z-score in [4] and in [10] were -0.396 (inactive) and 2.04, respectively.
Turning to `C=CC[C@]1(C(=O)O)COC(c2ccc(OCCCO)cc2)=N1`, the z-score in assay [1] is 0.264; in [2], 0.32 (inactive); in assay [3], 0.546 (inactive); in assay [5] it was 0.37 (inactive); in assay [6], -0.643 (inactive); in [7] it was -0.353 (inactive). Also, the z-score is -0.201 (inactive) in assay [8] and -0.1 in assay [9]. Further, the composite z-score in assay [4] was 0.146 (inactive); in assay [10], 0.1.
Regarding `C=C(/C(=C/C[C@H](OC(C)=O)c1ccccc1OCCO)c1cc(C(=O)OC)ccc1OC)C(C)C`, the z-score is -0.169 in [1]; -2.2 (inactive) in assay [2]; 0.121 (inactive) in [3]; -0.529 (inactive) in assay [5]; -0.0703 (inactive) in assay [6]; -0.0536 (inactive) in assay [7]. For the same compound, the z-score was -0.216 (inactive) in assay [8] and 0.0967 in [9]. For the same compound, the figures for the composite z-score in assay [4] and in assay [10] were -1.96 (inactive) and 0.13, respectively.
For the compound `COc1ccc(C#Cc2ccc3c(c2)[C@]2(C(=O)N3)[C@H](c3ccc(O)cc3)N3[C@H](c4ccccc4)[C@H](c4ccccc4)OC(=O)[C@H]3[C@@H]2C(=O)O)cc1`, the z-score was 0.275 in assay [1]; -1.16 (inactive) in [2]; 0.504 (inactive) in assay [3]; 1.15 (inactive) in [5]; 0.0708 (inactive) in assay [6]; 0.355 (inactive) in [7]. Moreover, the z-score in assay [8] was -0.341 (inactive); in [9], 0.801. The composite z-score in assay [4] was -2.78 (inactive); in assay [10], 0.126.
For `O=C1O[C@H](c2ccccc2)[C@H](c2ccccc2)N2[C@H]1[C@@H](C(=O)Nc1nc3ccccc3s1)[C@]1(C(=O)Nc3ccccc31)[C@H]2c1ccc(OCCO)cc1`, the z-score is 0.0114 in assay [1]; 0.445 (inactive) in [2]; -1.08 (inactive) in assay [3]; 3.02 (inactive) in assay [5]; 1.68 (inactive) in assay [6]; -0.476 (inactive) in assay [7]. Besides, the z-score is 0.282 (inactive) in assay [8] and -2.02 in assay [9]. The composite z-score in assay [4] is -1.8 (inactive); in [10] it was -0.356.
Consider `COc1ccc([Si](C)(C)[C@H]2[C@H](CCn3cc([C@H](O)c4ccccc4)nn3)O[C@@]3(C(=O)N(Cc4ccc(N5C(=O)c6cccc7cccc5c67)cc4)c4ccccc43)[C@@H]2C)cc1`, for which the z-score in assay [1] is -0.0876; in assay [2], 0.0957 (inactive); in assay [3] it was -1.96 (inactive); in [5], 1.03 (inactive); in assay [6], 1.26 (inactive); in assay [7], 1.57 (inactive). The figures for the z-score in [8] and in assay [9] were 1.45 (inactive) and -0.761, respectively. In addition, the composite z-score was 0.468 (inactive) in assay [4] and -0.031 in [10].
As for `CCCCCCCCCCC(O)C1C=CC2C(=O)N(C)C(=O)C2N1Nc1ccc([N+](=O)[O-])cc1[N+](=O)[O-]` (stereo not given), the z-score was -1.62 in assay [1]; 0.869 (inactive) in assay [2]; -1.64 (inactive) in assay [3]; 0.695 (inactive) in [5]; 0.945 (inactive) in assay [6]; -1.26 (inactive) in [7]. Further, the z-score is -0.459 (inactive) in assay [8] and -1.67 in assay [9]. Moreover, the composite z-score was -1.39 (inactive) in assay [4] and -0.0994 in assay [10].
